Assay outcomes from PubChem.
Most compounds without a hit are left out; they make up all but 10% or so of the library.
FLuc inh-1: Photinus pyralis luciferase inhibition | actives 2.5% (n = 76,000) | P08659 | Potency, µM (highest dose often 115 µM), usual class: inhibitors | purified P. pyralis luciferase, luminescence, biochemical; also: % is scaled to controls: 0 for no effect and ±100 for the full control effect; nearly all actives have a fitted effect of over 65% in size
Target sequence (P08659 whole entry, looked up): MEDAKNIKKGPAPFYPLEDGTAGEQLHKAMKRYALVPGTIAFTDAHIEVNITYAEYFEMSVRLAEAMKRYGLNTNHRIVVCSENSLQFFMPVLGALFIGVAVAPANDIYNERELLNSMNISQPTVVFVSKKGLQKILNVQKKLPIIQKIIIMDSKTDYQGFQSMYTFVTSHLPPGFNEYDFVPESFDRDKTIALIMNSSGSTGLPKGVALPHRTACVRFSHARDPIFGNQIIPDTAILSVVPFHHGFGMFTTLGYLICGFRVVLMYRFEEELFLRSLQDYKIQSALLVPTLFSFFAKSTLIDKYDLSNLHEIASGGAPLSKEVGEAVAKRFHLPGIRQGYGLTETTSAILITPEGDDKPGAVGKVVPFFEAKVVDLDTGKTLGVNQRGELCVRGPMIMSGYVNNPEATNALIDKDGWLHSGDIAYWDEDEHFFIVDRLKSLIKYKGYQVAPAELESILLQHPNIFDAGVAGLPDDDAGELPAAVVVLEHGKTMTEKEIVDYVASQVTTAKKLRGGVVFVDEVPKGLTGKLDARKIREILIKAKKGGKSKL
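Inhibitors were tested against purified firefly luciferase in a biochemical, low-substrate format (both substrates at 10uM) and luminescence measured with a CCD imager.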
HEK293 tox: HEK 293 cell cytotoxicity | Potency, µM (top dose mostly 115 µM), for the others: top-dose activity change, negative = cytotoxicity, usual class: inhibitors | HEK 293 viability, ATP luminescence (CellTiter-Glo), 48-72 h | actives 6.6% (n = 94,000); also: % is scaled to controls: 0 for no effect and ±100 for the full control effect; nearly all actives have a fitted effect of over 60% in size
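ATP-coupled CellTiter-Glo luminescence served as viability read-out, recorded 10 min after reagent addition at room temperature. HEK 293 cells, 250 cells/well, had been incubated with pintool-transferred compound for 48 or 72 hr at 37 degree Celsius.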
NPR1 antag: blocks ANP-stimulated signaling of human Npr1 receptor; P16066; HEK293 hNpr1 GloSensor cGMP, ANP-stimulated luminescence; Potency, µM (series often up to 46.3 µM), without a hit: at the highest dose activity change, negative = inhibition, most hits filed as inhibitors; actives 1.6% (n = 76,000); AID 1347048; calls by dose curve; also: % is scaled to controls: 0 for no effect and ±100 for the full control effect; nearly all actives have a fitted effect of over 60% in size
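HEK293 cells stably expressing human Npr1 and cGMP GloSensor pGS-40F, loaded 2 h with 2% GloSensor reagent, given compound 30 min at room temperature. Luminescence read before and 20 min after 0.1 nM hNppA.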
GPT2 inh: inhibitors of human GPT2 alanine aminotransferase; Q8TD30; Recombinant GPT2, coupled pyruvate oxidase/HRP Amplex Red fluorescence; Potency, µM (top dose mostly 57.7 µM), for the others: at the highest dose activity change, negative = inhibition, most hits filed as inhibitors; actives 0.25% (n = 100,000); AID 1671188; also: % is scaled to controls: 0 for no effect and ±100 for the full control effect; nearly all actives have a fitted effect of over 60% in size
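Fluorescence read-out: pyruvate from GPT2 turnover coupled to pyruvate oxidase, HRP and Amplex Red (0.2mM ThPP, 0.2U/mL PO and HRP, 50uM Amplex final). Substrates 250uM a-KG, 2mM L-alanine; enzyme 10ng/uL; 30 min RT.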
NIH3T3 tox: cytotoxic compounds in NIH 3T3 cells; Potency, µM (titrated, usually from 96.7 µM), for inactives: top-dose activity change, negative = cytotoxicity, actives largely listed as inhibitors; NIH 3T3 viability, CellTiter-Glo ATP luminescence, 48-72 h; actives 4.3% (n = 94,000); also: % is scaled to controls: 0 for no effect and ±100 for the full control effect; nearly all actives have a fitted effect of over 55% in size
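Viability of NIH 3T3 cells after 48 or 72 hr compound treatment at 37 °C was assessed by CellTiter-Glo, with luminescence imaged following a 10 min room-temperature step.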
FLuc SDR -ATP: stabilizes firefly luciferase without ATP | shares compounds with FLuc inh-1 | Purified FLuc-C-HiBiT, Nano-Glo HiBiT luminescence, no ATP | Potency, µM (series often up to 32.7 µM), without a hit: at the highest dose activation (signal gain), most hits filed as activators | actives 7.8% (n = 1,300) | AID 1963318; also: nearly all actives have a fitted effect of over 55% in size
FLuc SDR ATP: firefly luciferase binding stabilization, ATP added; actives 8.7% (n = 1,300); purified FLuc-C-HiBiT + ATP, HiBiT complementation luminescence; shares compounds with FLuc inh-1; Potency, µM (series often up to 32.7 µM), for inactives: at the top dose activation (gain of signal), hits mostly activators;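 also: signal reports ligand binding via conformational change of the enzyme rather than luciferase catalysis; % of control where 0% means no effect; nearly all actives have a fitted effect of over 55% in size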
FLuc inh-2: blocks firefly luciferase enzymatic activity; Potency, µM (doses to about 32.7 µM), for the others: top-dose activity change, negative = inhibition, actives largely listed as inhibitors; shares compounds with FLuc inh-1; purified FLuc-C-HiBiT enzyme, luciferin luminescence; actives 42% (n = 1,300); AID 1963320; also: % is scaled to controls: 0 for no effect and ±100 for the full control effect; nearly all actives have a fitted effect of over 70% in size
Active calls of the source: *; i = inactive; ? = inconclusive; / = not tested or not shown; [ ] = remark or other dose. Unless noted, calls follow the shape of the dose curve; as a rule, active = well fitted curve in the direction sought with a large enough effect; inconclusive = small, poorly fitted or top-dose-only effect, or another doubt; inactive = no such curve, though single readings can be large; an effect the other way counts as inactive or inconclusive. Potency is read from the fitted curve at half-maximal effect.

SMILES	FLuc inh-1	HEK293 tox	NPR1 antag	GPT2 inh	NIH3T3 tox	FLuc SDR -ATP	FLuc SDR ATP	FLuc inh-2
O=C(NC1CCN(c2cc(-c3ccc(Cl)cc3)[nH]n2)C1)c1ccccc1 (centres undefined)	i	?	-8%	?	?	/	/	/
CNCCNC(=O)C1CCN(c2nc(-c3ccccc3)nc3c2CCC3)CC1	i	?	1%	-9%[11.5 µM]	?	/	/	/
Cc1cc(Cl)ccc1S(=O)(=O)N1CCC(n2cnnc2C)CC1	i	-5%	-2%	-8%	-16%	/	/	/
CSCC(=O)N[C@H]1CCN2C(=O)c3cc(/C=C/c4ccccc4)ccc3NC(=O)[C@H]12	11µM*	?	2%[70.6 µM]	-16%[88.5 µM]	-26%[174 µM]	17%[49.3 µM]	10%[49.3 µM]	?
CCOc1ccc(C(=O)Nc2ccc(-c3nc4ccccc4s3)cc2)cc1[N+](=O)[O-]	/	/	/	/	/	13%	9%	0%
CC(C)c1ccc(C2=CC(c3ccc(C(C)C)cc3)n3nnnc3N2)cc1 (centres undefined)	/	/	/	/	/	11%	10%	0%
COc1ccccc1-c1cccc(C(=O)N2CCN(C(=O)Nc3ccccc3)CC2)c1	/	?	/	i	?	/	/	/
C[C@H](C(=O)N1CCOCC1)C1CC[C@@]2(C)Cc3sc(-c4ccccc4)nc3[C@@H](C)[C@@H]2[C@H]1O (some centres undefined)	14µM*	?	-2%	3%	?	6.2µM*	?	3.5µM*
Cc1nn(-c2ccccc2)c2c1C(C)N(CC1CN([S+](=O)([O-])c3c(C)noc3C)C1)C2=O (centres undefined)	/	?	/	/	-12%	/	/	/
O=C(NCC(F)(F)F)C1CCCN(Cc2cccc(-c3ccc(F)cc3F)c2)C1 (centres undefined)	/	?	/	-31%	?	/	/	/
Cc1cccc(-c2cccc(CN3CCC(N[S+](C)(=O)[O-])CC3)c2)c1	/	?	/	-5%	?	/	/	/
COCCc1noc([C@@H]2CN(Cc3ccc(F)cc3)C[C@H]2CO)n1	i	i	2%	i	2%	/	/	/
Cc1ccc(NC(=O)N2CCc3c(C(=O)NCCc4ccccn4)cccc32)cc1	5.6µM*	?	-20%	?	?	?	11µM*	4.4µM*
O=C(Nc1ccc(F)cc1)c1ccc(Cn2ccn3nc4c(c3c2=O)CCCC4)cc1	i	-16%	0%	-9%	-22%	/	/	/
Cc1cnc(-c2cccnc2)n1C1CCCN(C(=O)Nc2ccc3c(c2)OCCO3)C1 (centres undefined)	/	-17%	/	i	-29%	/	/	/
Cc1noc(C)c1CC(=O)N1C[C@@H](Oc2ccccc2)C[C@@H]1C(=O)N1CCOCC1	i	-3%	8%	0%	-12%	/	/	/
COc1ccccc1CN1C[C@@H]2C(=O)N(Cc3ccc4c(c3)OCO4)C(=O)[C@@H]2C1	i	-4%	-1%	i	-17%	/	/	/
COc1ccc(N2CCN(C(=O)Cn3cccc3-c3nc(-c4ccc5c(c4)OCO5)no3)CC2)cc1	i	1%	-1%	-7%	0%	15%	12%	-3%
CC(=O)N1CC(N2C(=O)c3c(c(C)nn3-c3ccccc3)C2C2CC2)C1 (centres undefined)	/	4%[172 µM]	/	/	?	/	/	/
CC(C)N1C[C@H](Oc2ccccc2)[C@@H]1C1CCN(C(=O)c2ccccn2)CC1	/	-16%	/	?	-27%	/	/	/
Cc1ccc(C2Cn3nnc(C(=O)N4CCC(C(=O)NCCc5cccs5)CC4)c3CO2)cc1 (centres undefined)	10µM*	1%	-1%	i	-10%	12%	?	?
COc1ccccc1N1CCN(C2CCCN(Cc3nc(C(N)=O)no3)C2)CC1 (centres undefined)	i	-13%	5%	-19%	-23%	/	/	/
CCn1cc(-c2cc(C(=O)N3CCCCCC3)c3cccc(C)c3n2)cn1	i	?	1%	i	?	/	/	/
COc1ccc(C(=O)N2CCOCC3(CN(Cc4cc(F)cc(F)c4)C3)C2)c(OC)n1	i	-71%[172 µM]	-2%[70.6 µM]	-5%[88.5 µM]	-76%[138 µM]	/	/	/
COCCOC1CCOC2(CCN(C(=O)Cn3c(=O)oc4ccccc43)CC2)C1 (centres undefined)	i	11%	5%	i	-3%	/	/	/
SMILES	FLuc inh-1	HEK293 tox	NPR1 antag	GPT2 inh	NIH3T3 tox	FLuc SDR -ATP	FLuc SDR ATP	FLuc inh-2
Cc1ccc(NC(=O)N2CCN(c3nnnn3-c3cccc(C(C)C)c3)CC2)cc1F	/	?	/	-1%	?	/	/	/
Cc1c(CC(=O)NCC(F)(F)F)c2c(n1Cc1ccccc1F)CCCC2=O	i	-25%	0%	-3%	-23%	/	/	/
COc1ccc(CN2CCOc3nc(-c4cc5ccccc5o4)ncc3C2=O)cc1	3.5µM*	?	?	-1%[88.5 µM]	-14%[138 µM]	16%[49.3 µM]	16%[49.3 µM]	8.1µM*
CCOc1ncccc1C(=O)OCC(=O)Nc1ccc(-c2nc3ccc(C)cc3s2)cc1	/	/	/	/	/	22%[65.7 µM]	19%[65.7 µM]	?
Oc1ccccc1CN1CCNc2cc(Nc3ccccc3)ncc2C1	5.6µM*	28µM*	-25%[70.6 µM]	3%[88.5 µM]	32µM*	17%	12%	?
CCN1c2cc(C(=O)Nc3ccc4c(c3)OCCO4)ccc2C(=O)N2CCCCCC21 (centres undefined)	11µM*	18µM*	?	i	?	21%	18%	?
Cn1ncc2c(C(=O)NCC3CC3)cc(-c3cccnc3)nc21	/	?	/	2%[88.5 µM]	?	/	/	/
C[C@H](C(=O)NCCN1CCOCC1)C1CC[C@@]2(C)Cc3sc(CSc4ccccc4)nc3[C@@H](C)[C@@H]2[C@H]1O (some centres undefined)	11µM*	40µM*	10µM*	5%	?	12%	11%	?
O=C(NCc1ccc(F)cc1)N1CC(Oc2ccc(-c3nc(-c4ccccc4)no3)cc2)C1	2.2µM*	?	0.63µM*	i	-19%	16%	14%	0%
O=C1c2cnc(-c3cccc(F)c3)nc2OCCN1c1ccccc1	0.89µM*	100µM*	-29%[70.6 µM]	-10%[88.5 µM]	?	?	?	14µM*
COc1cccc(-c2ccc(-c3nc(C4CCOC4)no3)o2)c1 (centres undefined)	4.5µM*	?	-20%	-9%	?	21%	15%	?
